We go through 14 compounds from ChEMBL document CHEMBL4513151, “CO-ADD screening of Institut Català d'Investigació Química (Spain) compounds”.

Each structure is given as a SMILES string. Where “and” joins values, the source holds several entries; their conditions need not be identical. Equal values may be shown once. Entries with a potency or affinity are not part of this list.

For the first assay, the system named is Staphylococcus aureus. The following applies: Concentration 32 ug.mL-1; ASSAY_TEST Inhibition of Bacterial Growth; detection method Absorption (OD600); MEDIA CAMHB; plate type 384well; NBS; CORNING #3640; time 18 hr.
Take `C=C1CC(C(=O)OC)(C(=O)OC)C[C@@H]1[C@H](c1ccccc1)n1ccc2ccccc21`: the Inhibition is 19.16%.
Still for that read-out and setting: next, `C=C1CC(C(=O)OC)(C(=O)OC)C[C@@H]1[C@@H](NS(=O)(=O)c1ccc(C)cc1)c1ccccc1`: 21%.
For the compound `C=C1CC(COC)(COC)C[C@@H]1[C@@H](Nc1ccc(Br)cc1)c1ccccc1`, the Inhibition was determined as 4.73%.
`C[C@@H]1CC(=O)C=C2C(=O)[C@@H]3[C@@H](C3(C)C)[C@]21C`: the Inhibition was found to be 24.26%.
As for `C=C1CC2(COC(C)(C)OC2)C[C@@H]1[C@@H](Nc1ccc(Br)cc1)c1ccccc1`, the Inhibition was 25.91%.
The same measure, in the same setting: next, `C[C@]12CC[C@@](c3ccc4ccccc4c3)(O1)[C@H]1C=C[C@H](OC(=O)c3ccccc3)[C@H]12`: 16.21%; `C=C1CC(COCc2ccc(OC)cc2)(COCc2ccc(OC)cc2)C[C@@H]1[C@@H](Nc1ccc(Br)cc1)c1ccccc1`: -1.38%.
The same measure, in the same setting: next, `C[C@]12CC[C@@H](O1)[C@H]1C=C[C@H](OC(=O)c3ccccc3)[C@H]12`: 21.38%; `C[C@]12CC[C@@](C)(O1)[C@H]1C=C[C@H](OC(=O)c3ccccc3)[C@H]12`: 17.97%; `C=C1CC(C(=O)OC)(C(=O)OC)C[C@@H]1[C@H](c1ccccc1)n1ccc2ccc(Cl)cc21`: 17.85%.
Still for that read-out and setting: next, `C[C@]12CC[C@@](C3CCCC3)(O1)[C@H]1C=C[C@H](OC(=O)c3ccccc3)[C@H]12`: 23.21%.

Staying with this assay, now noted: Concentration 32 ug.mL-1; ASSAY_TEST Inhibition of Bacterial Growth; detection method Absorption (OD600); MEDIA CAMHB; plate type 384well; NBS; CORNING #3640; time 18 hr, 32 ug/mL.
As to `C[C@]12CC[C@@](c3ccc(C(F)(F)F)cc3)(O1)[C@H]1C=C[C@H](OC(=O)c3ccccc3)[C@H]12`, the Inhibition is 20.36% and 17.47%.
For the compound `C[C@]12CC[C@@](C3CC3)(O1)[C@H]1C=C[C@H](OC(=O)c3ccccc3)[C@H]12`, the Inhibition was 14.3% and 9.5%.
On the same count and under the same terms, the value for `C[C@]12CC[C@@](c3ccccc3)(O1)[C@H]1C=C[C@H](OC(=O)c3ccccc3)[C@H]12` was 15.6% and 15.32%.

For the next assay, the system named is Escherichia coli. The note with it: Concentration 32 ug.mL-1; ASSAY_TEST Inhibition of Bacterial Growth; detection method Absorption (OD600); MEDIA CAMHB; plate type 384well; NBS; CORNING #3640; time 18 hr.
For the compound `C=C1CC(C(=O)OC)(C(=O)OC)C[C@@H]1[C@H](c1ccccc1)n1ccc2ccccc21`, the Inhibition was 2.95%.
Same read-out and setting: next, `C=C1CC(C(=O)OC)(C(=O)OC)C[C@@H]1[C@@H](NS(=O)(=O)c1ccc(C)cc1)c1ccccc1`: -0.02%.
Same read-out and setting: the value for `C=C1CC(COC)(COC)C[C@@H]1[C@@H](Nc1ccc(Br)cc1)c1ccccc1` was -1.74%; that for `C[C@@H]1CC(=O)C=C2C(=O)[C@@H]3[C@@H](C3(C)C)[C@]21C` was 3.69%; that for `C=C1CC2(COC(C)(C)OC2)C[C@@H]1[C@@H](Nc1ccc(Br)cc1)c1ccccc1` was 2.09%.
Same read-out and setting: next, `C[C@]12CC[C@@](c3ccc4ccccc4c3)(O1)[C@H]1C=C[C@H](OC(=O)c3ccccc3)[C@H]12`: -2.58%; `C=C1CC(COCc2ccc(OC)cc2)(COCc2ccc(OC)cc2)C[C@@H]1[C@@H](Nc1ccc(Br)cc1)c1ccccc1`: -13.28%.
Take `C[C@]12CC[C@@H](O1)[C@H]1C=C[C@H](OC(=O)c3ccccc3)[C@H]12`: the Inhibition was determined as 2.42%.
The same measure, in the same setting: the value for `C[C@]12CC[C@@](C)(O1)[C@H]1C=C[C@H](OC(=O)c3ccccc3)[C@H]12` was 0.47%; that for `C=C1CC(C(=O)OC)(C(=O)OC)C[C@@H]1[C@H](c1ccccc1)n1ccc2ccc(Cl)cc21` was 1.22%; that for `C[C@]12CC[C@@](C3CCCC3)(O1)[C@H]1C=C[C@H](OC(=O)c3ccccc3)[C@H]12` was 7.38%.
